Bioassay records: PubChem, several laboratories
Hits are enriched below; roughly 4.8% of the tested compounds scored in any of these assays.
MPTP block – inhibitors of mitochondrial permeability transition pore; isolated mouse mitochondria, Ca2+ swelling absorbance, 30 min; inhibition, % at 10 µM; hit rate 1.4% among 360,000;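 active = inhibition of 50% or more, scaled per plate between neutral and stimulator controls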;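 note: 0% = DMSO wells given calcium and 100% = 1 mM EGTA wells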
CSC inhib – blocks cancer stem cells; cancer stem cell-like cells viability, luminescence; inhibition, % at 7.5 µM; hit rate 1.1% among 300,000; in the data active = inhibition above about 75%; tested in HMLE shEcad cells
Calb FLC – C. albicans growth modulation with fluconazole; C. albicans CaCi-2 (fluconazole-resistant clinical isolate) + fluconazole, Alamar Blue growth, 48 h; hit rate 0.57% among 300,000; growth inhibition, % (concentration not given with the values);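 active = growth inhibition above about 58% in most replicates, limit read from the data, passing the limit was not always enough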;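 note: all wells also contain fluconazole at 8 µg/ml as a sub-toxic cotreatment; 0% = median of DMSO wells and 100% = median of geldanamycin control wells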
Mdm2 MdmX PPI – disrupts the human Mdm2-MdmX interaction; hit rate 3% among 330,000; SaOS-2 split-luciferase Mdm2/MdmX complementation, luminescence; O15151+Q00987; inhibition, % at 8 µM;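 active = inhibition of at least 50% at 8 µM in the primary screen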
Beta apoptosis – beta cell apoptosis inhibition | INS-1E cytokine-induced death, ATP luminescence, 48 h; percent of positive-control rescue, neutral wells zero | protection from apoptosis, % (no concentration beside the values) | hit rate 0.8% among 300,000 | AID 435005;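 active = Every replicate reaches about 75%, or at least half do and their mean reaches it too, limit read from the data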;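 note: 0% = cytokine-treated negative control wells and 100% = positive control rescue; higher means more ATP so stronger rescue from cytokine killing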
Mdm2 MdmX conf – confirmation of human Mdm2/MdmX interaction inhibitors; Mdm2-MdmX binding, luminescent assay; inhibition, % at 8 µM; hit rate 55% among 10,000; shares compounds with Mdm2 MdmX PPI; in the data active = inhibition above about 40%
Full FLuc ctr – counter-screen for Mdm2/MdmX inhibitors: full-length luciferase; shares compounds with Mdm2 MdmX PPI; SaOS-2 full-length luciferase counterscreen, luminescence; inhibition, % at 8 µM; hit rate 77% among 6,200;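 active = mean inhibition at 8 µM reaching about 37%, which flags the compound as non-specific, limit read from the data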;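 note: p53-null SaOS-2 cells with luciferase driven by a doxycycline-inducible promoter; compound on cells about two nights before reading with doxycycline added after day one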
* marks the source's active call; other numbers are inactive results; ? = inconclusive; nt = no result given.

SMILES	MPTP block	CSC inhib	Calb FLC	Mdm2 MdmX PPI	Beta apoptosis	Mdm2 MdmX conf	others
N#Cc1c(NC(=O)CCN2C(=O)c3ccccc3C2=O)oc(-c2ccccc2)c1-c1ccccc1	0	1	-1	13	3	nt
O=C(CSc1ccccc1)Nc1nccs1	1	nt	-22	-27	-3	nt
COc1ccc(C2=Nc3ccccc3N(C(=O)c3cccnc3)C2C(=O)NC2CCCC2)cc1 (stereo not drawn)	0	nt	nt	nt	nt	nt
CC(C)C[C@@H](CO)N(Cc1ccccc1)S(=O)(=O)N(Cc1ccccc1)[C@@H](CO)CC(C)C	20	126*	nt	83*	12	-20
CC(=O)NC(c1cc(Cl)c2cccnc2c1O)C1CC1 (stereo not drawn)	-2	110*	nt	53*	87*	49*	Full FLuc ctr=33
CC1(C(=O)NS(=O)(=O)c2ccc(C#N)cc2)CCN1C(=O)c1cccc2ccccc12 (stereo not drawn)	0	nt	nt	nt	nt	nt
CCCCCn1nnc2c(=O)oc3ccccc3c21	0	-3	5	-17	-12	nt
O=C1CCCC2=C1C1c3ccccc3C(=O)N1c1ccc(C(=O)c3ccccc3)cc1N2 (stereo not drawn)	0	-2	21	56*	2	42*	Full FLuc ctr=67*
O=C(NNC(=S)NCC1CCCO1)c1cc(Br)ccc1Cl (stereo not drawn)	0	-23	8	20	6	nt
Cc1cccc(NS(=O)(=O)c2cc(NC(=O)CC(=O)c3ccc([N+](=O)[O-])cc3)ccc2C)c1	nt	nt	24	nt	nt	nt
O=C(Nc1ccc(F)cc1)C(c1ccncc1)N1CCN(CC(=O)N2CCCC2)CC1 (stereo not drawn)	0	nt	nt	nt	nt	nt
CC(Oc1ccc(F)cc1)C(=O)Nc1nc(-c2ccccn2)cs1 (stereo not drawn)	-2	36	0	77*	20	84*	Full FLuc ctr=36
Fc1ccc(NC(=S)Nc2ccc(Cl)cc2Cl)cc1	nt	3	-27	10	-3	nt
C/C(=N\NC(=O)c1c(Cl)c(C)nn1C)c1ccc(NC(=O)C2CCC2)cc1	2	33	3	56*	12	75*	Full FLuc ctr=67*
CCN(CC)S(=O)(=O)c1ccc(N2CCOCC2)c(NC(=O)c2[nH]c(C)c(C(C)=O)c2C)c1	-1	-14	nt	83*	0	41*	Full FLuc ctr=68*
CCCN1C/C(=C/c2ccc3c(c2)OCO3)C(=O)/C(=C/c2ccc3c(c2)OCO3)C1	0	87*	-31	99*	-3	36	Full FLuc ctr=68*
CCC1CCCCN1S(=O)(=O)c1ccc(C(=O)Nc2nnc(C3CC3)o2)cc1 (stereo not drawn)	-4	26	5	43	4	nt
Cc1cc(C)c2ccc3c(C)c(C)nc3c2[nH]1	2	21	-35	70*	-3	42*	Full FLuc ctr=45*
CC(C)CN(C(=O)CN1C(=O)NC(c2ccccc2)(c2ccccc2)C1=O)C1CCS(=O)(=O)C1 (stereo not drawn)	-1	nt	nt	-4	-1	nt
CC(C)(C)[C@H](N)C(=O)N[C@H]1CCC2C3CC=C4C[C@@H](O)CC[C@]4(C)C3CC[C@@]21C (stereo partly drawn)	2	104*	nt	100*	52	100*	Full FLuc ctr=52*
CCOC(=O)c1ccc(NC(=O)Nc2ccc(Cl)cn2)cc1	15	nt	-11	-15	2	nt
NC(=O)c1nc(-c2cccs2)nc2c1[nH]c(=O)n2-c1ccc(F)cc1	2	18	3	100*	42	67*	Full FLuc ctr=81*
Cc1cc(C)c2ccc(/C=N/O)nc2c1O	0	21	6	42	0	nt
Cc1nc(SCc2nc3c([N+](=O)[O-])cccc3[nH]2)c2oc3ccccc3c2n1	2	nt	nt	58*	-7	14
C[N+](C)(C)CCNC(=O)c1ccccc1	-1	nt	nt	nt	nt	nt
SMILES	MPTP block	CSC inhib	Calb FLC	Mdm2 MdmX PPI	Beta apoptosis	Mdm2 MdmX conf	others
Cc1nc2ccccc2n1/N=C/c1ccc([N+](=O)[O-])o1	0	?	-47	44	-6	nt
O=C(O)CN1C(=O)/C(=C/c2ccc(SCc3ccccc3)o2)SC1=S	0	nt	nt	nt	nt	nt
CC(=O)NCCC(=O)Nc1ccc(C)c(F)c1	0	-9	21	10	-5	nt
CCOc1ccccc1NC(=O)c1nc(S(=O)(=O)Cc2cccc(C)c2)ncc1Cl	-3	91*	5	100*	96*	76*	Full FLuc ctr=55*
O=C(Nc1nnc(-c2ccc(Cl)cc2)o1)Nc1ccccc1Cl	-1	11	6	17	-7	nt
Cc1cccc(C(=O)Oc2c(Br)cc(Br)cc2/C=N/NC(=O)c2ccncc2)c1	-3	nt	31	7	-5	nt
COc1cc(NC(=O)C2(C)CCN2C(C)C)cc(OC)c1OC (stereo not drawn)	-3	nt	nt	nt	nt	nt
CC(C)C[C@@H](CO)N(Cc1ccccc1)S(=O)(=O)N(Cc1ccccc1)[C@H](CO)CC(C)C	23	125*	nt	81*	31	19
COc1ccc(C(CCN2CCCC2)c2c(OC)cc(OC)c3c(-c4ccccc4)cc(=O)oc23)cc1 (stereo not drawn)	0	3	-21	38	4	nt
C=CCn1c(O)c(C2=c3ccccc3=NC2=O)s/c1=N/c1nccs1	6	-6	3	79*	3	23
O=C(CN1c2ccccc2Sc2ccccc21)N/N=C/c1ccc(Cl)cc1	-3	62	-8	71*	11	1
CN1C(=O)c2cccc3c(S(=O)(=O)Nc4ccccn4)ccc1c23	-2	3	-6	56*	-6	41*	Full FLuc ctr=79*
COc1cccc(C(NC(C)=O)c2nc(-c3ccc(F)c(Cl)c3)cs2)c1 (stereo not drawn)	1	nt	nt	nt	nt	nt
Nc1c(C(=O)Nc2ccccc2)c2nc3ccccc3nc2n1-c1ccc(O)cc1	2	46	15	32	9	nt
COc1cc(OC)c2c(-c3ccccc3)cc(=O)oc2c1C(CCN1CCCC(C)C1)c1ccc(N(C)C)cc1 (stereo not drawn)	2	30	-22	77*	16	18
CC1=NN(c2ccc(C)c(C)c2)C(=O)/C1=C\C=C\c1ccc([N+](=O)[O-])o1	4	-14	2	77*	84*	57*	Full FLuc ctr=41*
CCn1c(SCC(=O)Nc2cc3oc4ccccc4c3cc2OC)nnc1-c1cccs1	1	6	3	51*	-4	12
Cc1ccc(NC(=O)c2ccc(C)cc2)cc1	2	-6	-27	-136	-5	nt
CC(C)c1cccc(-c2ccc3c(c2)S(=O)(=O)c2cccc(C(=O)NCc4ccccc4Cl)c2C3=O)c1	-4	31	nt	89*	-4	16
Cc1nn(-c2ccc(F)cc2)c(Cl)c1/C=C1\C(=O)Nc2ccccc21	13	79*	nt	59*	-5	62*	Full FLuc ctr=68*
